Bioassay records from PubChem BioAssay.
ALDH1A1 inh – qHTS Assay for Inhibitors of Aldehyde Dehydrogenase 1 (ALDH1A1) | Aldehyde dehydrogenase 1A1 (Homo sapiens), P00352 | Purified ALDH1A1, NADH fluorescence, propionaldehyde substrate | Potency, µM (highest dose often 75.3 µM), for inactives: top-dose activity, negative = inhibition, actives largely listed as inhibitors | 220,000 compounds, 7.3% hits | AID 1030, 2008; active = well fitted inhibition curve with a large enough effect, not every such curve was filed as active; inconclusive = small, poorly fitted or top-dose-only effect, or another doubt; inactive = no such curve, though single readings can be large or run the other way;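 also: potency is read from the fitted curve at half-maximal effect; plate controls were no enzyme wells and a reference inhibitor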
ALOX12 inhib – qHTS Assay for Inhibitors of 12-hLO (12-human lipoxygenase) | Polyunsaturated fatty acid lipoxygenase ALOX12 (Homo sapiens), P18054 | purified 12-hLO, xylenol orange hydroperoxide absorbance | Potency, µM (titrated, usually from 57.1 µM), for the others: top-dose activity change, negative = inhibition, most hits filed as inhibitors | 150,000 compounds, 0.12% hits; also: potency is read from the fitted curve at half-maximal effect; nearly all actives have a fitted effect of over 55% in size
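150 nM 12hLO, 25 mM Hepes pH 7.0 + 0.01% Triton X-100; cpd preinc 15 min RT; 40 uM arachidonic acid, 30 min RT; Fe-XO 30 min; A573/A405 ratio as read-out.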
HPGD inh – qHTS Assay for Inhibitors of HPGD (15-Hydroxyprostaglandin Dehydrogenase); 15-hydroxyprostaglandin dehydrogenase [NAD(+)] (Homo sapiens), P15428; purified HPGD, NADH fluorescence kinetic, PGE2 substrate; Potency, µM, for inactives: at the top dose activity change, negative = inhibition, hits mostly inhibitors; 150,000 compounds, 4.3% hits; AID 894, 2007; active = well fitted inhibition curve with a large enough effect, not every such curve was filed as active; inconclusive = small, poorly fitted or top-dose-only effect, or another doubt; inactive = no such curve, though single readings can be large or run the other way; also: potency is read from the fitted curve at half-maximal effect
Target sequence (P15428 whole entry, looked up): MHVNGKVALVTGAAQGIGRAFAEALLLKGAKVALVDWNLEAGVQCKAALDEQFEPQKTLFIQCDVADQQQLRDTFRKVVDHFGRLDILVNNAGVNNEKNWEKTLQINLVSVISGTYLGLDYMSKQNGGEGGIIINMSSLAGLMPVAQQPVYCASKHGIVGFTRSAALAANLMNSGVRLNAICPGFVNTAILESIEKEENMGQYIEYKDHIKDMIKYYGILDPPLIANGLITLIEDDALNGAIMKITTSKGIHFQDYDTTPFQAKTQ
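NADH formation kinetics: reaction with 30 uM PGE2 and 1 mM NAD+ (final), 20 nM enzyme, Tris-HCl pH 8 with Tween 20, after 15 min compound preincubation at room temperature. Fluorescence change, last versus first of five reads.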
IMPase Li cell – qHTS Assay for Identifying the Cell-Membrane Permeable IMPase Inhibitors: Potentiation with Lithium. CHO-M1 cells, IP1 TR-FRET (IP-One), carbachol + lithium. Potency, µM (top dose mostly 59.4 µM), for the others: at the highest dose activity, negative = IMPase inhibition, hits mostly inhibitors. 210,000 compounds, 0.35% hits. AID 1457, 2008;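 also: IP1 builds up when IMPase is blocked and the TR-FRET signal falls; potency is read from the fitted curve at half-maximal effect; plate controls were basal vehicle for no effect and high inhibitor control for full effect; nearly all actives have a fitted effect of over 50% in size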
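Readout is a homogeneous TR-FRET IP1 immunoassay (Ex 320, Em 665 and 620), where raised cytosolic IP1 lowers signal. Cells were CHO-M1 treated 30 min at 37C with test compounds plus a little lithium; AC50 values came from Hill-equation fitting.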
IMPase inh – qHTS Assay for Identifying the Cell-Membrane Permeable IMPase Inhibitors; CHO-M1 cells, IP1 accumulation, HTRF TR-FRET ratio; inhibition (IP1 accumulation), % at 46.1 µM; Inositol monophosphatase 1 (Rattus norvegicus), P97697; 120,000 tested, under 10 active; active = well fitted curve in the direction sought with a large enough effect in the signal ratio, not every such curve was filed as active; inconclusive = small, poorly fitted or top-dose-only effect, or a change in a side signal; inactive = no such curve, though single readings can be large or run the other way; the % refers to the signal ratio;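 also: cells stimulated with carbachol in lithium chloride buffer; plate controls were DMSO basal wells for no effect and reference inhibitor wells for full effect; higher means more IMPase inhibition seen as more IP1 and lower FRET ratio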
Target sequence (P97697 whole entry, looked up): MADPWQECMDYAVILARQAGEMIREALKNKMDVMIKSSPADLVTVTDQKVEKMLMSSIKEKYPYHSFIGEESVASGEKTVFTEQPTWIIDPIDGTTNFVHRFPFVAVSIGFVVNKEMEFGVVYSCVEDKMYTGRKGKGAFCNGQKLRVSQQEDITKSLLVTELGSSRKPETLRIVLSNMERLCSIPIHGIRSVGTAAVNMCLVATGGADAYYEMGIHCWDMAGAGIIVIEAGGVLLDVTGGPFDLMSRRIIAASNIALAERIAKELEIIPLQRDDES
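Cellular IMPase inhibition is scored as a rise in cytosolic IP1, detected by competitive TR-FRET between d2-labelled IP1 and a europium anti-IP1 antibody. M1-expressing CHO cells were stimulated with carbachol for 30 min at 37C, with lithium (50 mM LiCl) present in the buffer.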
PNC assembly inh – High Content Assay for Compounds that inhibit the Assembly of the Perinucleolar Compartment | PC3M PTB-GFP, PNC prevalence imaging, 16 h; hits give low values | activity change (PNC), negative = inhibition, % at 10 µM | 140,000 compounds, 3.1% hits;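 active = readout at or below -70, meaning at least 70% loss of cells showing the perinucleolar compartment, a nuclear body marking cancer cells; inconclusive = readout between -30 and a set limit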;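 also: plate controls were DMSO wells for no effect and camptothecin positive control wells for full effect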
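Compounds are pinned in duplicate onto adhered PC3M cells stably expressing GFP-tagged PTB and incubated 16 h at 37 C. Cells are then fixed, nuclei stained with Hoechst, and PNC-positive cells counted.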
* marks the source's active call; other numbers are inactive results; [ ] = remark or other dose. Most compounds without a hit are left out; they make up all but 11% or so of the library. Unless noted, calls follow the shape of the dose curve; as a rule, active = well fitted curve in the direction sought with a large enough effect; inconclusive = small, poorly fitted or top-dose-only effect, or another doubt; inactive = no such curve, though single readings can be large; an effect the other way counts as inactive or inconclusive. Unless noted, % is scaled to controls: 0 for no effect and ±100 for the full control effect.

Results for CCCn1c2ccccc2c2nc3ccccc3nc21 ?
ALDH1A1 inh: -10.6%; ALOX12 inhib: -6.3%; HPGD inh: -4.8%; IMPase Li cell: 19.1%[38.3 µM]; IMPase inh: -18.3; PNC assembly inh: inconclusive

What do the screens show for `Cc1cc(=O)oc2cc(OCC(=O)N3CC(C)OC(C)C3)ccc12` (stereo not drawn)?
ALDH1A1 inh: inconclusive; ALOX12 inhib: 2.1%; HPGD inh: inconclusive; IMPase Li cell: -7.1%[38.3 µM]; IMPase inh: -1.2; PNC assembly inh: -4.8

How did Cc1ccc(S(=O)(=O)NC2c3cccc4cccc(c34)C2Sc2n[nH]c(N)n2)cc1 (stereo not drawn) do in these assays?
ALDH1A1 inh: 3.98µM*; ALOX12 inhib: -4.3%; HPGD inh: -14.2%; IMPase Li cell: 5.5%; IMPase inh: -4.6; PNC assembly inh: -24.0

How did Cn1cnnc1SCC(=O)NCCC(c1ccccc1)c1ccccc1 do in these assays?
ALDH1A1 inh: -1.6%; ALOX12 inhib: 6.8%; HPGD inh: -1.8%; IMPase Li cell: 15.5%[38.3 µM]; IMPase inh: -5.5; PNC assembly inh: -3.0

Results for Cc1ccc(-n2nnnc2SCC(=O)NC2CCCc3ccccc32)cc1 (stereo not drawn) ?
ALDH1A1 inh: 7.94µM*; ALOX12 inhib: -2.2%; HPGD inh: -21.8%; IMPase Li cell: 10.2%; IMPase inh: -9.2; PNC assembly inh: -12.5

How did Cc1ccc(NCCC(=O)c2cccs2)cc1C do in these assays?
ALDH1A1 inh: 1.58µM*; IMPase Li cell: 10.0%

What do the screens show for `Cc1ccc(/C=N/N=C/c2ccc(C)cc2)cc1`?
ALDH1A1 inh: 12.7%; ALOX12 inhib: -2.5%; HPGD inh: -3.3%; IMPase Li cell: -13.6%; PNC assembly inh: 18.8

How did CC(C)C[C@H](NC(=O)N1CCCCCC1)C(=O)N[C@H](Cc1cn(C)c2ccccc12)C(=O)N[C@H](Cc1ccccn1)C(=O)O do in these assays?
ALDH1A1 inh: -12.2%; ALOX12 inhib: 2.1%; HPGD inh: -1.8%; IMPase Li cell: 7.1%; IMPase inh: 0.7

What do the screens show for `CCOC(=O)CCN1C(=O)[C@H]2[C@@H]3[C@H](O)C=CC(=O)[C@H]3CC[C@H]2C1=O`?
ALDH1A1 inh: -2.2%[13.5 µM]

Results for COCC1=C(C(=O)OC)C(c2ccco2)n2ncnc2N1 (stereo not drawn) ?
ALDH1A1 inh: -5.7%

What do the screens show for `COc1ccc(CSc2ncn[nH]2)cc1[N+](=O)[O-]`?
ALDH1A1 inh: inconclusive; ALOX12 inhib: 0.4%; HPGD inh: -6.8%; IMPase Li cell: -5.7%; PNC assembly inh: 3.2

What do the screens show for `Oc1ccccc1C1Nc2cccc3cccc(c23)N1`?
ALDH1A1 inh: 23.8µM*; ALOX12 inhib: inconclusive; HPGD inh: inconclusive; IMPase Li cell: 10.7%[38.3 µM]; IMPase inh: 4.1; PNC assembly inh: 59.5

How did N#Cc1cccc(-c2cc(-n3ccnc3)ncn2)c1 do in these assays?
ALDH1A1 inh: -12.9%; ALOX12 inhib: -2.3%; HPGD inh: -12.1%; IMPase Li cell: inconclusive

What do the screens show for `CCn1c(CNc2ccc(C)cc2C)nnc1SCC(=O)N1CCCc2ccccc21`?
ALDH1A1 inh: 7.08µM*; ALOX12 inhib: -11.3%; HPGD inh: -11.1%; IMPase Li cell: 16.6%[38.3 µM]; IMPase inh: -6.9; PNC assembly inh: -14.0

What do the screens show for `Cc1cc(Br)c(NC(=O)CCl)c(Br)c1`?
ALDH1A1 inh: -15.6%; ALOX12 inhib: 4.6%; HPGD inh: -21.6%; IMPase Li cell: -16.3%; PNC assembly inh: -88.5*

How did CC(=O)Nc1nc(-c2ccccc2)ns1 do in these assays?
ALDH1A1 inh: 4.3%; ALOX12 inhib: 0.3%; HPGD inh: -7.0%; IMPase Li cell: -0.4%; IMPase inh: -2.1; PNC assembly inh: -100.0*

What do the screens show for `CCCCC/C=C\C/C=C\C/C=C\C/C=C\CCCCCC(=O)NCC(=O)O`?
ALDH1A1 inh: -3.0%; ALOX12 inhib: 7.7%; HPGD inh: -19.2%; IMPase Li cell: -22.5%

What do the screens show for `COc1ccc2cnoc(=O)c2c1OC`?
ALDH1A1 inh: inconclusive; HPGD inh: inconclusive; IMPase Li cell: -23.4%

How did O=C(N/N=C/c1c(Cl)cccc1Cl)c1n[nH]c2c1CCCC2 do in these assays?
ALDH1A1 inh: -3.0%; ALOX12 inhib: -1.1%; HPGD inh: 3.98µM*; IMPase Li cell: 9.5%; PNC assembly inh: -2.3

Results for COc1ccc(OCCCC(=O)Nc2nncs2)cc1 ?
ALDH1A1 inh: 4.6%; ALOX12 inhib: 1.3%; HPGD inh: -12.2%; IMPase Li cell: 1.4%; IMPase inh: 1.0; PNC assembly inh: -100.0*

Results for O=C1C(CCC(O)c2ccc(F)cc2)C(c2ccc(O)cc2)N1c1ccc(F)cc1 (stereo not drawn) ?
ALDH1A1 inh: 11.3%; ALOX12 inhib: -7.7%; HPGD inh: -18.2%; IMPase Li cell: 3.1%

What do the screens show for `CC1CCN(C(=O)C2CCC(CNS(=O)(=O)c3cccc4cccnc34)CC2)CC1` (stereo not drawn)?
ALDH1A1 inh: inconclusive; ALOX12 inhib: 3.3%; HPGD inh: 0.891µM*; IMPase Li cell: -12.9%[38.3 µM]; IMPase inh: -1.5; PNC assembly inh: inconclusive

Results for Nc1ccc2c(c1)C(=O)C(=O)c1ccccc1-2 ?
ALDH1A1 inh: 2.24µM*; ALOX12 inhib: inconclusive; HPGD inh: 2.24µM*; IMPase Li cell: 133.8%[38.3 µM]; IMPase inh: inconclusive; PNC assembly inh: -81.1*
